# Source: PubChem BioAssay
# This excerpt belongs to a sample that is enriched for hits.
# LmPK inhibitor = qHTS Assay for Inhibitors of Leishmania Mexicana Pyruvate Kinase (LmPK); Q27686; purified LmPK, Kinase-Glo ATP luminescence, 1 h; Potency, µM (titrated, usually from 57.5 µM), inactives show at the top dose activity change, negative = inhibition, usual class: inhibitors; 0.37% of 290,000 active; further: potency means the concentration at half of the fitted maximal effect; on the % scale 0 is the no-effect control and ±100 the full control effect
#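 Kinase-Glo luminescence read after 1 h RT reaction of 0.1 nM LmPK with 0.5 mM PEP and 0.1 mM ADP. Activity scaled between uninhibited and enzyme-free controls.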
# CHX counter = Cycloheximide Counterscreen for Small Molecule Inhibitors of Shiga Toxin | cell reporter, cycloheximide protein synthesis inhibition counterscreen | max response, % | 12% of 300,000 active | AID 2314, 2010; in the data active means max response mostly above about 13%, no sharp cut-off; inactive means mostly below about 14%; further: read at 38.3 µM for the half of the compounds with a filed dose; 0% is about no effect
# RE007 growth inh = qHTS Assay for Inhibitors of the HIV-1 protein Vpr; S. pombe RE007 Vpr strain, BacTiter-Glo ATP luminescence, 24 h; Potency, µM (top dose mostly 92.2 µM), inactives show top-dose activity change, negative = less growth, usual class: inhibitors; 0.21% of 360,000 active; active means well fitted falling curve with a large enough effect; inconclusive means small, poorly fitted or top-dose-only effect; inactive means no such curve, though single readings can be large or run the other way; further: potency means the concentration at half of the fitted maximal effect; on the % scale 0 is the no-effect control and ±100 the full control effect; nearly all actives have a fitted effect of over 50% in size
#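 Fission yeast strain RE007, carrying one chromosomally integrated HIV-1 vpr copy, was seeded at OD 0.01 in PMG+AL medium with 23 nL pinned compound. After 24 h at 30 °C and 99% humidity, viability was read by BacTiter-Glo luminescence.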
# Giardia FBPA inh = qHTS Assay for Inhibitors of Fructose-1,6-bisphosphate Aldolase from Giardia Lamblia. purified Giardia FBPA. Potency, µM (doses to about 59.6 µM), for the others: at the highest dose activity, negative = inhibition, most hits filed as inhibitors. 0.71% of 290,000 active. AID 2451, 2010; further: potency means the concentration at half of the fitted maximal effect; on the % scale 0 is the no-effect control and ±100 the full control effect; nearly all actives have a fitted effect of over 55% in size
# Target sequence (A8B2U2 whole entry, looked up): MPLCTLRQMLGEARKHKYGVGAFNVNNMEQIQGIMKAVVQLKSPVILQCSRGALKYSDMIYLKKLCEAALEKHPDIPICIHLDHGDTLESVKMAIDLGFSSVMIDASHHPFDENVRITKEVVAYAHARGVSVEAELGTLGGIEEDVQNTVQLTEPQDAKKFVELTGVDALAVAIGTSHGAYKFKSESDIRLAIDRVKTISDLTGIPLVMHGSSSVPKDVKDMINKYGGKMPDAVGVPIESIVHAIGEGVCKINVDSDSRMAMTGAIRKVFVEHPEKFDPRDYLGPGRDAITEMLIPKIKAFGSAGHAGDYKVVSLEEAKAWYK
#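 40 nM FBPA preincubated 10 min at RT with compound (up to 57.5 uM final), then substrate plus GAPDH/TPI/NAD/arsenate coupling and diaphorase/resazurin added. Fluorescence read after 20 min at RT, 525/598 nm.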
# Shiga toxin inh = A qHTS for Small Molecule Inhibitors of Shiga Toxin | Vero cells, Shiga toxin protein synthesis inhibition reporter | inhibition, % at 38.7 µM | 9.2% of 290,000 active; in the data active means inhibition mostly above about 28%, no sharp cut-off; inactive means mostly below about 43%; further: 0% is about no effect
# TbPYK inhibitor = qHTS of Trypanosoma Brucei Inhibitors. pyruvate kinase (Trypanosoma brucei), Q57TT1. AID 624173, 2012. Potency, µM (titrated, usually from 76.8 µM), without a hit: at the top dose activity, negative = inhibition, actives largely listed as inhibitors. TbPYK enzyme, Kinase-Glo Plus ATP luminescence, 45 min. 0.12% of 410,000 active; further: potency means the concentration at half of the fitted maximal effect; on the % scale 0 is the no-effect control and ±100 the full control effect; nearly all actives have a fitted effect of over 50% in size
#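 ADP (130 uM final) triggers the TbPYK reaction after compound addition; incubation is 45 min at room temperature. Kinase-Glo Plus is then added and luminescence imaged. Normalized data are fitted to concentration-effect curves.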
# An asterisk follows results filed as active; ? = inconclusive; nt = not tested or not shown; + = active, no number. Unless noted, the call rests on the fitted dose curve; in most records, active means well fitted curve in the direction sought with a large enough effect; inconclusive means small, poorly fitted or top-dose-only effect, or another doubt; inactive means no such curve, though single readings can be large; an effect the other way counts as inactive or inconclusive.
SMILES,LmPK inhibitor,CHX counter,RE007 growth inh,Giardia FBPA inh,Shiga toxin inh,TbPYK inhibitor
COc1ccc(CN2CCN(c3nc4ccccc4s3)CC2)cc1,-5%,16,11%,0%,21,-2%
Cc1c(N)c(C(C)(C)C)cc(C(C)(C)C)c1[N+](=O)[O-],-3%,-4,32µM*,-8%,-3,0%
O=C(CSc1ccccc1C(=O)O)c1ccccc1,1%,7,-2%,2%,21,-2%
Cc1ccc(Cn2cc(CCC(=O)NC3CCCCC3)c3ccccc32)cc1,nt,nt,nt,nt,nt,-1%
COc1ccc(O)c(/C=N/Nc2nc3ccccc3[nH]2)c1,0%,49*,8%,-12%,82*,-2%
CCc1nn(CC(=O)Nc2ccc(N(CC)CC)cc2C)c(=O)c2cc3sccc3n12,nt,nt,nt,nt,nt,4%
Cc1ccccc1C(=O)Nc1cccc(C(=O)N/N=C/c2ccc3c(c2)OCO3)c1,2%,20*,11%,-6%,55*,4%
CCOc1ccc(NC(=O)C(c2ccccn2)N(C(=O)CCl)c2ccc(OCC)cc2)cc1 (configuration not stated),-5%,49*,-5%,?,+,-17%
COC(OC)c1ccnc(-c2ccc(OC(=O)c3cccs3)cc2)n1,-3%,26*,7%,-6%,61*,-3%
COc1ccc(Nc2c3ccccc3nc3ccccc23)cc1,7%,22*,9%,-19%,44*,-4%
CC1SCC(=NOCc2c(Cl)cccc2Cl)CS1 (configuration not stated),-3%,12,0%,2%,62*,-5%
CCOc1ccc(NC(=O)Cn2cc(C(=O)c3ccc(CC)cc3)c(=O)c3cc(C)ccc32)cc1,nt,nt,nt,nt,nt,-2%
COc1ccc(OC)c(N2C(=O)NC(=O)/C(=C/c3ccc([N+](=O)[O-])s3)C2=O)c1,?,-5,-29%,13µM*,-4,?
O=c1[nH]nc(Sc2ccccc2)c(=S)[nH]1,nt,nt,12%,nt,nt,-14%
COP(=O)(OC)C(Nc1ccc(Cl)cc1)c1ccccc1 (configuration not stated),-2%,-2,3%,-7%,nt,-1%
CCC(C(=O)Nc1ccc2c(c1)OCCO2)n1c(=O)[nH]c2ccccc2c1=O (configuration not stated),6%,73*,6%,3%,88*,4%
O=C(NCc1ccc2c(c1)OCO2)C1COc2ccccc2O1 (configuration not stated),4%,13,?,0%,34*,0%
Oc1ccccc1-c1cc(-c2ccco2)[nH]n1,-5%,47*,-21%,-18%,134*,-2%
N/C(=N\OC(=O)c1ccccc1Cl)c1ccc(Cl)cc1,-16%,49*,?,-16%,63*,6%
COc1ccc(C(=O)Nc2ccc3oc(-c4ccc(OC)cc4)nc3c2)cc1,nt,nt,nt,nt,nt,2%
O=c1c(O)c(-c2cccs2)oc2ccccc12,-3%,18*,?,-11%,15,-13%
CC(C)(C)C(=O)Nc1ccccc1N1CCN(C(=O)c2ccc(Cl)cc2)CC1,6%,1,40%,-10%,-2,4%
CC(=O)c1ccc(OCc2cc(C(=O)N3CCC(Oc4ccccc4C)CC3)no2)cc1,-7%,90*,1%,-4%,143*,-6%
CCCCNC(=O)Nc1nnc(-c2ccccc2)o1,1%,29*,36%,10%,13,3%
CCOc1ccc(OCc2ccc(C(=O)Nc3ccc(Cl)cn3)o2)cc1,2%,15,-13%,-4%,34*,2%
COc1ccccc1C(=O)Nc1ccccc1N1CCN(S(C)(=O)=O)CC1,3%,1,-9%,20%,7,-3%
Cc1ccc(C(=O)Cn2c(=N)n(N)c3ccccc32)cc1,-1%,46*,17%,-5%,81*,2%
CCCCn1c2ccccc2c2nnc(SCC(=O)Nc3ccc(NC(C)=O)cc3)nc21,nt,nt,nt,nt,nt,4%
CCCCOC(=O)c1ccc(NC(=O)CSc2nncn2C)cc1,2%,25*,-9%,-2%,41,-2%
Cc1cccc(C(=O)O/N=C(/c2ccccc2)c2ccncc2)c1,0%,13,-3%,-4%,6,6%
